Screening data as filed in PubChem.
Rows were chosen to be rich in hits. Some 3.2% of all compounds tested hit in one or more screens of this group.
Sm TGR block = inhibitors of Schistosoma mansoni thioredoxin glutathione reductase. purified TGR, DTNB reduction, TNB absorbance 405 nm. Potency, µM (titrated, usually from 114 µM), inactives show at the top dose activity change, negative = inhibition, actives largely listed as inhibitors. 360,000 tested, 3% active. AID 485364; further: nearly all actives have a fitted effect of over 60% in size
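TGR 20 nM + NADPH 100 uM (dispensed conc.), cpd preinc 15 min RT; start with NADPH (500 uM addition) then DTNB (15 mM addition). Kinetic TNB absorbance, 405 nm filter. Four-parameter Hill fit across titration.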
AmpC no deterg = blocks E. coli AmpC beta-lactamase in detergent-free assay. AID 485341. AmpC nitrocefin hydrolysis, absorbance 480 nm, 0.0001% Triton. Potency, µM (top dose mostly 57.1 µM), for the others: top-dose activity change, negative = inhibition, usual class: inhibitors. 330,000 tested, 0.52% active. P00811;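 further: plate controls were no compound for no effect and no enzyme for full effect; nearly all actives have a fitted effect of over 20% in size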
Target sequence (P00811 whole entry, looked up): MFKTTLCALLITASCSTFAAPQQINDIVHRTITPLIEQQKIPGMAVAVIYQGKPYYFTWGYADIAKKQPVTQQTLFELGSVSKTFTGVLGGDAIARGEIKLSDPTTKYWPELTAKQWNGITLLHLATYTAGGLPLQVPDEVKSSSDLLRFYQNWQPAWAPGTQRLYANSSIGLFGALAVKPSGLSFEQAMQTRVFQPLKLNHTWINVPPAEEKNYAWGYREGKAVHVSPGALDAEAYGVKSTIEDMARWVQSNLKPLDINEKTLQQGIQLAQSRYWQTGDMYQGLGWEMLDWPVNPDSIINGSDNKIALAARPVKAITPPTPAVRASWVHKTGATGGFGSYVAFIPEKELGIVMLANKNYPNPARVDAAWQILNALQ
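20 mM phosphate pH 7.0 + 0.01% (detergent screen) or 0.0001% Triton X-100; 5.3 nM AmpC reagent; cpd preinc 15 min RT; nitrocefin (800 uM stock) to start; A480 q20 s × 4 min; Activity was normalised to no-enzyme and no-compound control wells.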
RE007 growth inh = less growth of the S. pombe RE007 Vpr strain; S. pombe RE007 Vpr strain, BacTiter-Glo ATP luminescence, 24 h; Potency, µM (series often up to 92.2 µM), inactives show top-dose activity change, negative = less growth, most hits filed as inhibitors; 360,000 tested, 0.21% active; AID 651644; active means well fitted falling curve with a large enough effect; inconclusive means small, poorly fitted or top-dose-only effect; inactive means no such curve, though single readings can be large or run the other way; further: nearly all actives have a fitted effect of over 50% in size
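Fission yeast RE007 carrying one integrated HIV-1 vpr copy, seeded at OD 0.01 in PMG+AL medium with 23 nL pinned compound. Grown 24 h at 30 degrees; viability read by BacTiter-Glo luminescence after 5 min.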
AMA1-RON2 inh = inhibitors of Plasmodium falciparum AMA1-RON2 interaction; AID 720542; Potency, µM (series often up to 58.2 µM), inactives show top-dose activity change, negative = inhibition, usual class: inhibitors; 360,000 tested, 0.2% active; AlphaScreen AMA1-biotinylated RON2 peptide binding;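 further: 0% = vehicle wells and -100% = peptide control; nearly all actives have a fitted effect of over 45% in size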
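AMA1 (3D7) with his tag at 25 nM final met compounds first, then biotinylated RON2 peptide at 25 nM; detection used donor plus acceptor beads, 10 µg/mL apiece, read by AlphaScreen after 30 min at room temperature.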
AmpC inh detg = blocks E. coli AmpC beta-lactamase in detergent assay | AmpC hydrolysis of nitrocefin, absorbance 480 nm, 0.01% Triton | Potency, µM (top dose mostly 114 µM), for inactives: top-dose activity change, negative = inhibition, hits mostly inhibitors | P00811 | 370,000 tested, 0.041% active;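 further: 0% = no-compound wells and -100% = no-enzyme wells; nearly all actives have a fitted effect of over 25% in size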
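20 mM phosphate pH 7.0 + 0.01% (detergent screen) or 0.0001% Triton X-100; 5.3 nM AmpC reagent; cpd preinc 15 min RT; nitrocefin (800 uM stock) to start; A480 q20 s × 4 min; Activity was normalised to no-enzyme and no-compound control wells.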
An asterisk follows results filed as active; u = inconclusive; x = no result given; ! = not active in a repeat; [ ] = remark or other dose. Unless noted, the call rests on the fitted dose curve; in most records, active means well fitted curve in the direction sought with a large enough effect; inconclusive means small, poorly fitted or top-dose-only effect, or another doubt; inactive means no such curve, though single readings can be large; an effect the other way counts as inactive or inconclusive. Unless noted, on the % scale 0 is the no-effect control and ±100 the full control effect; potency means the concentration at half of the fitted maximal effect.

SMILES | Sm TGR block | AmpC no deterg | RE007 growth inh | AMA1-RON2 inh | AmpC inh detg
O=C1c2ccccc2C(O)(Cc2ccccc2)N1Cc1ccco1 (stereo not given) | 45µM* | -14% | 11% | -4% | -1%
CC(=O)c1ccc(NC(=O)CC2Oc3ccc(C)cc3NC2=O)cc1 (stereo not given) | 1% | x | x | x | 23%
CCn1ncc(Br)c1C(=O)Nc1ccc(F)cc1F | 3% | 0.32µM* | -20% | 6% | -1%
CN1CCC(=O)N([C@H](CSc2ccc(Br)cc2)Cc2ccccc2)CC1 | -9% | 181% | -5% | 27% | -10%
COc1ccc(S(=O)(=O)c2cnc3ccccc3n2)cc1 | u | 0% | 8% | -13% | -7%
COc1ccc2[nH]c3c(=O)n(CCc4ccccc4)cnc3c2c1 | 2% | -6% | 4% | -2% | 0%
CCC(C)NC(=O)CS(=O)Cc1nc(-c2cccc(OC)c2)oc1C (stereo not given) | 28µM* | -5% | 2% | 0% | -14%
Cn1c(N)c(C(=O)CCl)c(=O)n(Cc2ccccc2)c1=O | 11µM* | -28% | 1% | -7% | -10%
COC(CN(C(=O)CCl)C(C(=O)NC1CCCCC1)c1ccccc1C)OC (stereo not given) | 7.1µM* | -37% | 5% | -3% | -6%
Cc1c(C(=O)N(C)c2cccc(C(F)(F)F)c2)sc2nc3n(c(=O)c12)CCCCC3 | 10µM* | x | x | x | 17%
COc1cccc(N2CC(NC(=O)Cc3cccs3)CC2=O)c1 (stereo not given) | 0% | x | x | x | -4%
COc1ccc(CNC(=O)c2noc(C(C)C)c2[N+](=O)[O-])cc1 | -13% | -24% | 1% | 2% | -6%
COc1ccc(-c2nc(CS(=O)CC(=O)NCCc3ccc(C)cc3)c(C)o2)cc1OC (stereo not given) | 40µM* | 150% | -19% | 3% | -2%
CC12CC3CC(C)(C1)CC(C(=O)NCc1ccco1)(C3)C2 | -36% | -19% | 11% | 6% | 0%
c1ccc2c(c1)ncc1cccn12 | 10%[11.4 µM] | -19% | 13% | -5% | -19%
O=C(CCl)c1ccc2[nH]c(=O)oc2c1 | 11µM* | 16% | -6% | 3% | -4%
N#CCCN1CCN(S(=O)(=O)c2ccc(S(=O)(=O)N3CCOCC3)cc2)CC1 | 0% | -9% | 7% | 7% | u
Cc1ccc(-c2csc(/C(C#N)=C(\O)CCl)n2)cc1 | 18µM* | -25% | 0% | 17% | 3%
COc1ccc(NC(=O)Cn2c(=O)n(CCC(=O)NCc3ccccc3OC)c(=O)c3ccccc32)cc1Cl | 2% | x | x | x | 27%
O=S(=O)(c1ccc(Cl)cc1)c1nc(-c2cccc(Br)c2)oc1NCc1ccccc1 | 7% | x | x | x | 13%
CCNC(=S)Nc1ccc(C)c(S(=O)(=O)Nc2ccccc2OC)c1 | 2.8µM* | -3% | -10% | -10% | 4%
O=C1CN(C(=O)CNCc2ccccc2Cl)c2ccccc2N1 | u | -6% | 4% | 14% | 8%
Cc1ccc(CNC(=O)c2sc3nc4n(c(=O)c3c2C)CCCC4)cc1 | 56µM* | x | x | x | -1%
O=C(CCS(=O)(=O)c1ccccc1)N1CCCc2ccccc21 | 40µM* | 2% | -10% | 0% | u
COc1ccc(C(=O)NC(=S)Nc2ccc(CN3CCOCC3)cc2)cc1 | 22µM* | 47% | -14% | -10% | -2%
SMILES | Sm TGR block | AmpC no deterg | RE007 growth inh | AMA1-RON2 inh | AmpC inh detg
Cc1ccccc1NC(=O)Nc1cccs1 | -18% | -40% | -11% | -3% | -8%
Cc1ccc2nc(NCc3ccccc3)c3nnnn3c2c1 | 24% | x | x | x | 15%
O=C(C1CCCCC1)N(Cc1cccnc1)c1nc2c(F)cc(F)cc2s1 | 8% | x | x | x | 5%
O=C(N/N=C/c1ccc(Sc2ccccn2)o1)c1cccc([N+](=O)[O-])c1 | -6% | 10µM* | -21% | 8% | u
Cc1ccc(-c2ccc(C(=O)Nc3ccccc3)o2)c2ccccc12 | 35µM* | -58% | 3% | u | u
Cc1ncc(CO)c(/C=N/NC(=O)c2ccc(Br)cc2)c1O | -12% | -41% | x | x | -21%
Cc1cc2c(C)cc(=O)[nH]c2cc1NC(=O)CCl | 10µM* | -6% | 14% | 8% | 8%
COc1ccc(CNC(=O)CCCN2C(=O)c3cccnc3Oc3ccc(Cl)cc32)cc1 | 3% | x | x | x | 14%
Cc1[nH]n(-c2ccccc2)c(=O)c1N=Nc1ccc(F)cc1 | 0% | -6% | 5% | -2% | 2%
C=CCN1C(=O)CSC1=Nc1ccc(C(=O)O)cc1 | 0% | -6% | 6% | -7% | u
O=C(NCCc1ccc(Cl)cc1)c1ccc(CSCc2ccccc2Cl)o1 | -21% | x | x | x | 7%
Cc1ccc(NC(=O)c2cc3ccccn3n2)cc1F | 9% | x | x | x | -2%
Cc1ccc(NC(=O)CCCn2nc(C)c3sc4ccccc4c3c2=O)c(Cl)c1 | -1% | x | x | x | -3%
COc1ccc(C(=O)Nc2ccc3nc4c(c(Nc5ccccc5OC)c3c2)CCCC4)c(OC)c1 | 5% | x | x | x | 0%
COc1ccc(NC(=O)c2ccc(-n3c(C)ccc3C)cc2)c(OC)c1 | 28µM* | -24% | 8% | 1% | -8%
Cc1ccc(/C=c2\sc3nc(-c4ccccc4Br)nn3c2=O)o1 | 45µM* | -41% | 7% | 13% | u
CC(=O)[C@H]1[C@@H]2C(=O)N(c3cccc(Cl)c3)C(=O)[C@@H]2[C@H]2c3ccccc3C=CN21 | 16µM* | -8% | -14% | 7% | 2%
Cc1ccc(N(C)S(=O)(=O)c2ccc(-c3coc(C)n3)cc2)cc1 | 1% | x | x | x | -6%
COc1ccccc1NC(=O)c1oc2ccccc2c1NC(=O)c1ccc(S(=O)(=O)N(C)C)cc1 | 3% | x | x | x | 13%
COc1ccc(C(C)=O)cc1COC(=O)c1ccc(S(=O)(=O)N2CCOCC2)cc1 | 18µM* | -4% | -17% | 5% | -6%
CC(/C=N/NC(=O)c1ccccn1)=C\c1ccco1 | 35µM* | -9% | -16% | 14% | 11%
CCN(CC)CCCNC(=O)c1ccccc1C | 2% | -3% | 8% | 8% | u
CCOC(=O)c1cc2c(=O)n3ccccc3nc2n(C(C)C)c1=NC(=O)c1cc2ccccc2o1 | -3% | x | x | x | 5%
O=C1NC(Cc2c[nH]c3ccccc23)C(=O)N1Cc1ccccc1 (stereo not given) | -15% | -16% | -5% | 2% | 3%
CC(=O)n1c(=O)c2ccccc2c(=O)n1-c1ccccc1 | 32µM* | -8% | 3% | 3% | 1%
CCn1cnc2c(NCCc3cccnc3)nc(C#N)nc21 | 50µM* | -13% | x | x | 0%
